Screening results as filed in PubChem BioAssay.
EPAC1 antag: antagonists of human EPAC1; EPAC1 GEF assay, Rap1b-BODIPY-GDP exchange fluorescence; actives 0.14% (n = 360,000); AID 720709; Potency, µM (series often up to 115 µM), inactives show at the highest dose activity change, negative = inhibition, hits mostly inhibitors; O95398;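 also: plate controls were vehicle for no effect and positive control for full effect; nearly all actives have a fitted effect of over 50% in size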
Target sequence (O95398 whole entry, looked up): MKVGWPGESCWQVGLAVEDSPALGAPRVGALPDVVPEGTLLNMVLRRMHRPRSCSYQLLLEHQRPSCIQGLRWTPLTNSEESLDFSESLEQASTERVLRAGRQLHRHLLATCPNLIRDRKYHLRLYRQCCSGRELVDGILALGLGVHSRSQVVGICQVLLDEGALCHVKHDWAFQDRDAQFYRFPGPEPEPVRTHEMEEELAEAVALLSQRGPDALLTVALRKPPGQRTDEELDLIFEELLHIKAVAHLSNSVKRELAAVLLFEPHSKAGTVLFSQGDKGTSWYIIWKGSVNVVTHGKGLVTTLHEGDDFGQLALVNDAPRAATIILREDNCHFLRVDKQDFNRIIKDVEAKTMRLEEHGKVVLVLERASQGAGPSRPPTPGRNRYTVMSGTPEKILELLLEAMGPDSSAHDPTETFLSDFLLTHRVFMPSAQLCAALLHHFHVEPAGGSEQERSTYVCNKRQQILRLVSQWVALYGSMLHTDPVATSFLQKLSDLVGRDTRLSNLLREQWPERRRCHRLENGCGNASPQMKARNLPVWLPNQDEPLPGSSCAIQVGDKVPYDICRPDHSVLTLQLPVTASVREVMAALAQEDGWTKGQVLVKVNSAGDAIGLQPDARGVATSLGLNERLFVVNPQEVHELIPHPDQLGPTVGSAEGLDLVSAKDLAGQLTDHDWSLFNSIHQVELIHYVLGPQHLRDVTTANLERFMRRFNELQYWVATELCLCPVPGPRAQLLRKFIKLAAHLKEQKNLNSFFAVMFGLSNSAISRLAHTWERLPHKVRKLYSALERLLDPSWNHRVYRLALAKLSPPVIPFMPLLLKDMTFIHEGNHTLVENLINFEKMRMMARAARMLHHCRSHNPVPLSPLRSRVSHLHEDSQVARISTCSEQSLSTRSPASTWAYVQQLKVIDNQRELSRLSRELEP
EPAC2 ag: EPAC2 (human) agonism; Q8WZA2; Potency, µM (titrated, usually from 154 µM), for the others: at the top dose activation, usual class: activators; EPAC2 activation, biochemical qHTS; response scale: 100% = 6.5 mM cAMP response; actives 0.079% (n = 360,000); AID 720711; also: nearly all actives have a fitted effect of over 50% in size
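Nucleotide exchange monitored as fluorescence drop when BODIPY-GDP leaves Rap1B. Reaction: 100 nM EPAC2, 250 nM RAP1B-BODIPY-GDP, 50 uM GDP, room temperature, kinetic read over 30 min. Activity expressed relative to 6.5 mM cAMP.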
EPAC2 antag: EPAC2 (human) antagonism; EPAC2 GEF exchange of Rap1B-BODIPY-GDP, fluorescence; AID 720708; Potency, µM (series often up to 114 µM), for the others: at the highest dose activity, negative = inhibition, actives largely listed as inhibitors; actives 0.18% (n = 360,000); also: % is scaled to controls: 0 for no effect and ±100 for the full control effect; nearly all actives have a fitted effect of over 45% in size
EPAC1 ag: agonists of human EPAC1. Potency, µM (top dose mostly 154 µM), for the others: at the top dose activation, usual class: activators. O95398. EPAC1 agonist qHTS, biochemical assay; response scale: 100% = response to 6.5 mM cAMP. AID 720707. actives 0.073% (n = 360,000); also: nearly all actives have a fitted effect of over 60% in size
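Fluorescent GDP-exchange assay: 100 nM EPAC1 with 250 nM Rap1B preloaded with BODIPY-GDP and 50 uM GDP; compounds tested as concentration series, 5 min at room temperature, then read every 5 min for 30 min (ex 480/em 540 nm); normalized to 6.5 mM cAMP.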
Active calls of the source: *. A selection: hits, their analogues and other compounds. The true share with any hit is near 0.39%. Calls follow the shape of the dose curve; as a rule, active = well fitted curve in the direction sought with a large enough effect; inconclusive = small, poorly fitted or top-dose-only effect, or another doubt; inactive = no such curve, though single readings can be large; an effect the other way counts as inactive or inconclusive. Potency is read from the fitted curve at half-maximal effect.

O=C(c1ccccc1)c1cccc2ccccc12 was read as EPAC1 antag -14%, EPAC2 ag 11%, EPAC2 antag 13µM* and EPAC1 ag 14%.
For COc1cccc(C2=NN(C(=O)c3ccco3)C(c3ccco3)C2)c1 (centres undefined) the results were EPAC1 antag 7%, EPAC2 ag 6%, EPAC2 antag 14µM* and EPAC1 ag 13%.
`O=c1[nH]c(Nc2ccccc2)cc2ccccc12` gave EPAC1 antag 50µM*, EPAC2 ag 6%, EPAC2 antag inconclusive and EPAC1 ag -6%.
For NC(c1ccccc1)c1csc(Nc2ccc(C(=O)c3ccccc3)cc2)n1 (centres undefined) the results were EPAC1 antag -9%, EPAC2 ag 14%, EPAC2 antag -18% and EPAC1 ag -4%.
`O=C(/C=C/c1ccco1)NCC1OCCc2ccccc21` (centres undefined) gave EPAC1 antag 56µM*, EPAC2 ag -6%, EPAC2 antag 8% and EPAC1 ag -1%.
For CCN(CC)c1ccc2cc(C(N)=O)c(=O)oc2c1 the results were EPAC1 antag 0%, EPAC2 ag 7%, EPAC2 antag -3% and EPAC1 ag 3%.
Screening COc1cccc(/C=C2\SC(=S)N(NS(=O)(=O)c3ccccc3)C2=O)c1OC returned EPAC1 antag 50µM*, EPAC2 ag 1%, EPAC2 antag inconclusive and EPAC1 ag 8%.
Screening CCCN1C(=O)S/C(=C/c2ccc(N3CCOCC3)o2)C1=O returned EPAC1 antag 42%, EPAC2 ag 112µM*, EPAC2 antag 22% and EPAC1 ag 79µM*.
Screening CS(=O)(=O)C1=NSC2=NC(=O)/C(=C\c3cccn3-c3ccc(Cl)cc3)C(=N)N21 returned EPAC1 antag 35µM*, EPAC2 ag -8%, EPAC2 antag -17% and EPAC1 ag 9%.
COc1cc2c(cc1OC)C1(C)N(CC2)C(C(C)=O)=NN1c1ccc(Cl)cc1 (centres undefined) was read as EPAC1 antag -21%, EPAC2 ag 18%, EPAC2 antag 25µM* and EPAC1 ag 15%.
`COc1cc(CN2C(=O)C(C)ON=C2c2ccccc2F)cc(OC)c1` (centres undefined) gave EPAC1 antag -3%, EPAC2 ag 3%, EPAC2 antag 32µM* and EPAC1 ag -5%.
Screening CCN(CC)c1ccc2cc(C(=O)Nc3ccccn3)c(=O)oc2c1 returned EPAC1 antag 4%, EPAC2 ag 100µM*, EPAC2 antag 205% and EPAC1 ag 13%.
Screening O=C1C(=Cc2ccccc2Cl)CCc2ccccc21 returned EPAC1 antag inconclusive, EPAC2 ag 3%, EPAC2 antag 35µM* and EPAC1 ag -4%.
Screening O=C1C(=Cc2ccc(Cl)cc2)CCc2ccccc21 returned EPAC1 antag -8%, EPAC2 ag 9%, EPAC2 antag -26% and EPAC1 ag 4%.
C[C@H]1CN([C@@H](C)CO)S(=O)(=O)c2ccc(C#Cc3ccccn3)cc2O[C@@H]1CN(C)C(=O)C1CC1 was read as EPAC1 antag 0%, EPAC2 ag -1%, EPAC2 antag 5% and EPAC1 ag -6%.
CC(C)n1cc(C(=O)c2ccccc2O)cc(C#N)c1=O was read as EPAC1 antag 10%, EPAC2 ag 5%, EPAC2 antag 1% and EPAC1 ag 2%.
For CC(C)(C)N1C(=O)Cc2c1nc(N)c1c(N)nc(N3CCCCC3CO)c(C#N)c21 (centres undefined) the results were EPAC1 antag 56µM*, EPAC2 ag 4%, EPAC2 antag -8% and EPAC1 ag -1%.
Screening CCOC(=O)[C@]12CCCC=C1N(CCC1=CCCCC1)C(=O)[C@H](CC(=O)NCc1ccc(OC)c(OC)c1)C2 returned EPAC1 antag -14%, EPAC2 ag 2%, EPAC2 antag -18% and EPAC1 ag -3%.
Screening C=CCNc1nc(-c2sc(NC(=O)C(C)(C)C)nc2C)c(-n2cc(-c3ccccc3)nn2)s1 returned EPAC1 antag -13%, EPAC2 ag 4%, EPAC2 antag -9% and EPAC1 ag 3%.
For O=C(Nc1cccc2c1CCCC2)c1cc(C2CCCCN2C(=O)CCCc2ccccc2)on1 (centres undefined) the results were EPAC1 antag -18%, EPAC2 ag 9%, EPAC2 antag 19% and EPAC1 ag -4%.
For CN1CCc2nc3sc(C(=O)C45CC6CC(CC(C6)C4)C5)c(N)c3cc2C1 the results were EPAC1 antag -19%, EPAC2 ag inconclusive, EPAC2 antag 50µM* and EPAC1 ag 12%.
Fc1ccc(C2=CC(c3ccco3)n3ncnc3N2)cc1 (centres undefined) was read as EPAC1 antag 7%, EPAC2 ag -3%, EPAC2 antag 11% and EPAC1 ag 0%.
Cc1cccc2nc(-c3ccco3)c(Nc3ccccc3)n12 was read as EPAC1 antag 4%, EPAC2 ag 2%, EPAC2 antag inconclusive and EPAC1 ag 9%.
For CC(=O)c1cccc(-c2ccc3c(=O)[nH]c(Nc4ccccc4)cc3c2)c1 the results were EPAC1 antag 50µM*, EPAC2 ag 8%, EPAC2 antag 5% and EPAC1 ag 13%.
CCNC(=S)N/N=C/c1sc(N2CCCCC2)nc1-c1cccs1 was read as EPAC1 antag 89µM*, EPAC2 ag 1%, EPAC2 antag inconclusive and EPAC1 ag -52%.
For COc1cccc(C2CC(c3cccs3)=NN2C(=O)c2ccco2)c1O (centres undefined) the results were EPAC1 antag -28%, EPAC2 ag 5%, EPAC2 antag 35µM* and EPAC1 ag -12%.
Screening O=[N+]([O-])c1cc([N+](=O)[O-])c2oc(-c3ccccc3)c(Br)c2c1O returned EPAC1 antag 25µM*, EPAC2 ag -7%, EPAC2 antag 20µM* and EPAC1 ag 6%.
Screening CCCCCCc1cc2cc(C(=O)NC)c(=N)oc2cc1O returned EPAC1 antag 4%, EPAC2 ag 100µM*, EPAC2 antag 16% and EPAC1 ag 10%.
Screening COC(=O)[C@]12CCCCC=C1N(CCC1=CCCCC1)C(=O)[C@H](CC(=O)N1CCC(c3ccccc3)CC1)C2 returned EPAC1 antag 2%, EPAC2 ag 9%, EPAC2 antag -6% and EPAC1 ag -4%.
CCCCN(C)c1c(C)nc2ccc(C(=O)N(C)Cc3ccco3)cn12 was read as EPAC1 antag -18%, EPAC2 ag 1%, EPAC2 antag -8% and EPAC1 ag 1%.
Screening O=CNc1cc(-c2ccoc2)cn2c(-c3ccc(F)cc3)cnc12 returned EPAC1 antag -7%, EPAC2 ag 10%, EPAC2 antag -10% and EPAC1 ag 4%.
Screening CCC(CC)C(=O)Nc1ccc([N+](=O)[O-])cn1 returned EPAC1 antag -3%, EPAC2 ag 6%, EPAC2 antag -5% and EPAC1 ag -2%.
